# Results: PubChem BioAssay (NCI)
# About 83,000 compounds went through this panel and 20% of them were active in at least one assay; those are over-represented in the sample as a whole.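 Plates (96-well) were seeded with cells, treated with compound at one concentration, and incubated for 48 hours before percent growth was determined.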 Values without a mark were called inactive. Active and inactive are the calls of the source. Rule for the calls: active = growth percent below 10; inactive = the rest.
# Test system: MDA-MB-468 breast
# Assay: NCI-60 one-dose screen, 48 h (100 = growth as untreated, 0 = no growth, -100 = all killed)
# Conditions: 10 µM unless noted
row,Compound,growth
1,COc1cc(NC(C)CCCN)c2ncccc2c1Oc1ccc(Cl)cc1 (stereo unspecified),58.6%
2,OC(CBr)c1ccnc2ccccc12 (stereo unspecified),100%
3,CCCCn1c(C(=O)c2c[nH]c3ccccc23)n[nH]c1=S,109%
4,COc1cc2ncnc(Nc3ccc(Oc4ccnc(C)c4)c(C)c3)c2cc1NC(=O)CC1CCSS1 (stereo unspecified),-67% (active)
5,O=C1/C(=C/c2ccc([N+](=O)[O-])cc2)CN(C(=O)CCN2CCC(=NO)CC2)C/C1=C\c1ccc([N+](=O)[O-])cc1,-33.6% (active)
6,N#Cc1nc(C#N)c(Sc2ccccc2)c(Sc2ccccc2)c1Sc1ccccc1,-73.9% (active)
7,NNC(=O)CSc1nc2scc(-c3ccccc3)c2c(=O)n1-c1ccccc1,102%
8,CCOC(=O)/C(C#N)=C\c1c[nH]c2ccccc12,97.4%
9,CC(=O)c1c(C)nc2ccccc2c1/C=C/c1ccc(F)cc1,46.1%
10,CN1CCN(C(=O)OCCOCCOC(=O)N2CCN(C)CC2)CC1,107%
11,CN=C1C=CC(=C(c2ccc(N(C)C)cc2)c2ccc(N(C)C)cc2)C=C1,-47.5% (active)
12,COc1ccc(/C(=C\c2ccccc2)C(=O)O)cc1OC,93.2%
13,CNCCCC12CCC(c3ccccc31)c1ccccc12,29.4%
14,COc1ccc2c(c1)Oc1nc(N)c(C#N)c(N)c1C2Sc1ccc(C)cc1 (stereo unspecified),-45.8% (active)
15,COc1ccc(NC(=O)/N=c2\oc3c(OC)cccc3cc2-c2cc3ccccc3[nH]2)cc1,61.1%
16,CCOC(=O)C1=C(C(=O)OCC)N(c2cc(OC)c(OC)c(OC)c2)C(N)=C(C#N)C1c1cc(=O)[nH]c2ccccc12 (stereo unspecified),92%
